Measured values from PubChem BioAssay AID1159580 (chemical genetic matrix, 2015).
Hit rate of the full screen: of about 5,500 compounds, about 2,000 (36%) were called active. About 18% were inconclusive and are not listed. Cut-off read from the data, not from the text of the source: active = normalized growth mostly below about 0.91 (no sharp cut-off); inconclusive = no clear call, values can overlap the other calls; inactive = mostly above about 0.92. The list shows a part of the results.

Assay: chemical genetic growth profiling, strain panel (AID 1159580);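 note: tested at 20 µM; growth read once vehicle control cultures reached saturation at 30 °C; 1 = growth at the plate median or of vehicle wells; lower values mean less growth of the strain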
Conditions: growth OD

Measured: normalized growth

Nc1nccs1
active: S. cerevisiae deletion strains, locus YER155C, strain BEM2 (second series), active compounds read low 0.841 | S. cerevisiae deletion strains, locus YOR270C, strain vph1, active compounds read low 0.638
inactive: S. cerevisiae deletion strains, locus YAL021C, strain ccr4, active compounds read low 0.994 | S. cerevisiae deletion strains, locus YAL026C, strain drs2, active compounds read low 0.993 | S. cerevisiae deletion strains, locus YAL030W, strain snc1, active compounds read low 0.995 | S. cerevisiae deletion strains, locus YBL061C, strain skt5, active compounds read low 0.995 | S. cerevisiae deletion strains, locus YBR009C, strain hhf1, active compounds read low 0.987 | S. cerevisiae deletion strains, locus YBR021W, strain FUR4, active compounds read low 1.03 | S. cerevisiae deletion strains, locus YBR023C, strain chs3, active compounds read low 0.991 | S. cerevisiae deletion strains, locus YBR171W, strain sec66, active compounds read low 0.975 | S. cerevisiae deletion strains, locus YBR229C, strain ROT2, active compounds read low 0.949 | S. cerevisiae deletion strains, locus YBR231C, strain swc5, active compounds read low 0.973 | S. cerevisiae deletion strains, locus YBR279W, strain paf1, active compounds read low 1 | S. cerevisiae deletion strains, locus YCL011C, strain gbp2, active compounds read low 1.02 | S. cerevisiae deletion strains, locus YCL016C, strain dcc1, active compounds read low 0.989 | S. cerevisiae deletion strains, locus YCL029C, strain bik1, active compounds read low 0.98 | S. cerevisiae deletion strains, locus YCL061C, strain MRC1, active compounds read low 0.978 | S. cerevisiae deletion strains, locus YCL069W, strain vba3, active compounds read low 0.988 | S. cerevisiae deletion strains, locus YCR088W, strain abp1, active compounds read low 0.992 | S. cerevisiae deletion strains, locus YDL005C, strain med2, active compounds read low 0.985 | S. cerevisiae deletion strains, locus YDL035C, strain GPR1, active compounds read low 1.01 | S. cerevisiae deletion strains, locus YDL040C, strain nat1, active compounds read low 0.986 | S. cerevisiae deletion strains, locus YDL074C, strain BRE1, active compounds read low 0.96 | S. cerevisiae deletion strains, locus YDL101C, strain DUN1, active compounds read low 0.974 | S. cerevisiae deletion strains, locus YDL134C, strain PPH21, active compounds read low 0.983 | S. cerevisiae deletion strains, locus YDL185W, strain tfp1, active compounds read low 0.984 | S. cerevisiae deletion strains, locus YDL192W, strain arf1, active compounds read low 0.983 | S. cerevisiae deletion strains, locus YDR001C, strain nth1, active compounds read low 1 | S. cerevisiae deletion strains, locus YDR069C, strain doa4, active compounds read low 0.95 | S. cerevisiae deletion strains, locus YDR101C, strain arx1, active compounds read low 0.941 | S. cerevisiae deletion strains, locus YDR137W, strain rgp1, active compounds read low 0.998 | S. cerevisiae deletion strains, locus YDR159W, strain sac3, active compounds read low 0.953 | S. cerevisiae deletion strains, locus YDR162C, strain NBP2, active compounds read low 0.996 | S. cerevisiae deletion strains, locus YDR195W, strain ref2 0.958 | S. cerevisiae deletion strains, locus YDR297W, strain sur2, active compounds read low 0.997 | S. cerevisiae deletion strains, locus YDR318W, strain mcm21, active compounds read low 0.989 | S. cerevisiae deletion strains, locus YDR334W, strain swr1, active compounds read low 0.997 | S. cerevisiae deletion strains, locus YDR335W, strain msn5, active compounds read low 0.978 | S. cerevisiae deletion strains, locus YDR388W, active compounds read low 0.991 | S. cerevisiae deletion strains, locus YDR392W, strain spt3, active compounds read low 0.945 | S. cerevisiae deletion strains, locus YDR502C, strain sam2, active compounds read low 0.983 | S. cerevisiae deletion strains, locus YEL003W, strain gim4, active compounds read low 0.997 | S. cerevisiae deletion strains, locus YEL037C, strain rad23, active compounds read low 0.987 | S. cerevisiae deletion strains, locus YEL061C, strain CIN8 (second series), active compounds read low 0.991 | S. cerevisiae deletion strains, locus YEL061C, strain CIN8, active compounds read low 0.984 | S. cerevisiae deletion strains, locus YER015W, strain faa2, active compounds read low 0.991 | S. cerevisiae deletion strains, locus YER016W, strain bim1, active compounds read low 1.01 | S. cerevisiae deletion strains, locus YER110C, active compounds read low 0.986 | S. cerevisiae deletion strains, locus YER111C, strain swi4, active compounds read low 0.986 | S. cerevisiae deletion strains, locus YER155C, strain BEM2, active compounds read low 1 | S. cerevisiae deletion strains, locus YER167W, strain BCK2, active compounds read low 0.995 | S. cerevisiae deletion strains, locus YFR010W, strain ubp6, active compounds read low 0.991 | S. cerevisiae deletion strains, locus YGL078C, strain dbp3, active compounds read low 1.01 | S. cerevisiae deletion strains, locus YGL086W, strain mad1, active compounds read low 0.953 | S. cerevisiae deletion strains, locus YGL167C, strain pmr1, active compounds read low 0.981 | S. cerevisiae deletion strains, locus YGL173C, strain kem1, active compounds read low 0.99 | S. cerevisiae deletion strains, locus YGL227W, strain vid30, active compounds read low 0.991 | S. cerevisiae deletion strains, locus YGL240W, strain doc1, active compounds read low 0.96 | S. cerevisiae deletion strains, locus YGL248W, strain PDE1, active compounds read low 0.974 | S. cerevisiae deletion strains, locus YGL253W, strain hxk2, active compounds read low 1.01 | S. cerevisiae deletion strains, locus YGR135W, strain pre9, active compounds read low 1.06 | S. cerevisiae deletion strains, locus YGR229C, strain SMI1, active compounds read low 1.01 | S. cerevisiae deletion strains, locus YGR252W, strain gcn5, active compounds read low 1.09 | S. cerevisiae deletion strains, locus YHR013C, strain ard1, active compounds read low 1.02 | S. cerevisiae deletion strains, locus YHR027C, strain rpn1, active compounds read low 0.994 | S. cerevisiae deletion strains, locus YHR030C, strain SLT2, active compounds read low 1 | S. cerevisiae deletion strains, locus YHR079C, strain IRE1 (second series), active compounds read low 0.989 | S. cerevisiae deletion strains, locus YHR094C, strain hxt1, active compounds read low 0.984 | S. cerevisiae deletion strains, locus YHR129C, strain ARP1, active compounds read low 0.987 | S. cerevisiae deletion strains, locus YHR142W, strain chs7, active compounds read low 1.02 | S. cerevisiae deletion strains, locus YHR200W, strain rpn10, active compounds read low 0.984 | S. cerevisiae deletion strains, locus YIL066C, strain RNR3, active compounds read low 0.953 | S. cerevisiae deletion strains, locus YIL073C, strain SPO22, active compounds read low 1.04 | S. cerevisiae deletion strains, locus YIL125W, strain kgd1, active compounds read low 0.989 | S. cerevisiae deletion strains, locus YIR030C, strain dcg1, active compounds read low 0.988 | S. cerevisiae deletion strains, locus YJL092W, strain hpr5, active compounds read low 0.969 | S. cerevisiae deletion strains, locus YJL095W, strain BCK1 (second series), active compounds read low 0.998 | S. cerevisiae deletion strains, locus YJL095W, strain BCK1, active compounds read low 0.934 | S. cerevisiae deletion strains, locus YJL115W, strain asf1, active compounds read low 0.998 | S. cerevisiae deletion strains, locus YJL129C, strain trk1, active compounds read low 0.978 | S. cerevisiae deletion strains, locus YJL134W, strain LCB3, active compounds read low 0.99 | S. cerevisiae deletion strains, locus YJL154C, strain vps35, active compounds read low 0.993 | S. cerevisiae deletion strains, locus YJL164C, strain tpk1, active compounds read low 0.997 | S. cerevisiae deletion strains, locus YJL166W, strain qcr8, active compounds read low 0.961 | S. cerevisiae deletion strains, locus YJL168C, strain set2, active compounds read low 0.988 | S. cerevisiae deletion strains, locus YJL187C, strain SWE1 (second series), active compounds read low 0.947 | S. cerevisiae deletion strains, locus YJL187C, strain SWE1, active compounds read low 0.998 | S. cerevisiae deletion strains, locus YJR043C, strain POL32, active compounds read low 0.985 | S. cerevisiae deletion strains, locus YKL009W, strain mrt4, active compounds read low 0.985 | S. cerevisiae deletion strains, locus YKL068W, active compounds read low 0.981 | S. cerevisiae deletion strains, locus YKL085W, strain MDH1 (second series), active compounds read low 0.981 | S. cerevisiae deletion strains, locus YKL085W, strain MDH1, active compounds read low 0.981 | S. cerevisiae deletion strains, locus YKL160W, strain elf1, active compounds read low 0.98 | S. cerevisiae deletion strains, locus YKL190W, strain CNB1, active compounds read low 0.992 | S. cerevisiae deletion strains, locus YKR001C, strain vps1, active compounds read low 0.985 | S. cerevisiae deletion strains, locus YKR026C, strain gcn3, active compounds read low 0.995 | S. cerevisiae deletion strains, locus YKR091W, strain srl3, active compounds read low 0.998 | S. cerevisiae deletion strains, locus YLL001W, strain dnm1, active compounds read low 0.947 | S. cerevisiae deletion strains, locus YLL026W, active compounds read low 0.993 | S. cerevisiae deletion strains, locus YLL041C, strain sdh2, active compounds read low 0.991 | S. cerevisiae deletion strains, locus YLR027C, strain aat2, active compounds read low 0.988 | S. cerevisiae deletion strains, locus YLR039C, strain RIC1, active compounds read low 0.929 | S. cerevisiae deletion strains, locus YLR058C, strain SHM2, active compounds read low 0.974 | S. cerevisiae deletion strains, locus YLR102C, strain apc9, active compounds read low 0.996 | S. cerevisiae deletion strains, locus YLR221C, strain rsa3, active compounds read low 0.992 | S. cerevisiae deletion strains, locus YLR258W, strain gsy2, active compounds read low 1 | S. cerevisiae deletion strains, locus YLR262C, strain YPT6 (second series), active compounds read low 0.939 | S. cerevisiae deletion strains, locus YLR262C, strain YPT6, active compounds read low 0.929 | S. cerevisiae deletion strains, locus YLR268W, strain sec22, active compounds read low 0.968 | S. cerevisiae deletion strains, locus YLR320W, strain mms22, active compounds read low 1 | S. cerevisiae deletion strains, locus YLR330W, strain CHS5, active compounds read low 0.993 | S. cerevisiae deletion strains, locus YLR342W, strain FKS1 (second series), active compounds read low 1.03 | S. cerevisiae deletion strains, locus YLR342W, strain FKS1, active compounds read low 0.975 | S. cerevisiae deletion strains, locus YLR357W, strain rsc2, active compounds read low 0.945 | S. cerevisiae deletion strains, locus YLR370C, strain arc18, active compounds read low 0.991 | S. cerevisiae deletion strains, locus YLR371W, strain rom2, active compounds read low 0.999 | S. cerevisiae deletion strains, locus YLR384C, strain iki3, active compounds read low 0.976 | S. cerevisiae deletion strains, locus YLR418C, strain cdc73, active compounds read low 1.03 | S. cerevisiae deletion strains, locus YML016C, strain PPZ1, active compounds read low 0.984 | S. cerevisiae deletion strains, locus YML032C, strain rad52, active compounds read low 0.984 | S. cerevisiae deletion strains, locus YML120C, strain ndi1, active compounds read low 0.99 | S. cerevisiae deletion strains, locus YML124C, strain tub3, active compounds read low 0.985 | S. cerevisiae deletion strains, locus YMR058W, strain fet3, active compounds read low 0.988 | S. cerevisiae deletion strains, locus YMR078C, strain ctf18, active compounds read low 0.979 | S. cerevisiae deletion strains, locus YMR125W, strain sto1, active compounds read low 0.988 | S. cerevisiae deletion strains, locus YMR129W, active compounds read low 0.996 | S. cerevisiae deletion strains, locus YMR205C, strain PFK2, active compounds read low 0.983 | S. cerevisiae deletion strains, locus YMR223W, strain ubp8, active compounds read low 1.04 | S. cerevisiae deletion strains, locus YMR231W, strain pep5, active compounds read low 0.99 | S. cerevisiae deletion strains, locus YMR307W, strain GAS1, active compounds read low 1.07 | S. cerevisiae deletion strains, locus YNL067W, strain RPL9B, active compounds read low 0.954 | S. cerevisiae deletion strains, locus YNL071W, strain lat1, active compounds read low 1 | S. cerevisiae deletion strains, locus YNL128W, strain TEP1, active compounds read low 1.01 | S. cerevisiae deletion strains, locus YNL209W, strain ssb2, active compounds read low 0.991 | S. cerevisiae deletion strains, locus YNL233W, strain BNI4, active compounds read low 0.96 | S. cerevisiae deletion strains, locus YNL248C, strain rpa49, active compounds read low 1.02 | S. cerevisiae deletion strains, locus YNL250W, strain rad50, active compounds read low 0.989 | S. cerevisiae deletion strains, locus YNL271C, strain bni1, active compounds read low 0.978 | S. cerevisiae deletion strains, locus YNL298W, strain CLA4, active compounds read low 0.999 | S. cerevisiae deletion strains, locus YNL307C, strain MCK1, active compounds read low 0.988 | S. cerevisiae deletion strains, locus YNL322C, strain KRE1 (second series), active compounds read low 0.985 | S. cerevisiae deletion strains, locus YNR049C, strain mso1, active compounds read low 0.987 | S. cerevisiae deletion strains, locus YNR052C, strain pop2, active compounds read low 0.998 | S. cerevisiae deletion strains, locus YOL006C, strain TOP1, active compounds read low 0.899 | S. cerevisiae deletion strains, locus YOL012C, strain htz1 0.795 | S. cerevisiae deletion strains, locus YOL147C, strain pex11, active compounds read low 0.993 | S. cerevisiae deletion strains, locus YOR001W, strain rrp6, active compounds read low 0.983 | S. cerevisiae deletion strains, locus YOR061W, strain CKA2, active compounds read low 0.958 | S. cerevisiae deletion strains, locus YOR069W, strain VPS5, active compounds read low 0.99 | S. cerevisiae deletion strains, locus YOR070C, strain gyp1, active compounds read low 0.999 | S. cerevisiae deletion strains, locus YOR080W, strain dia2, active compounds read low 0.977 | S. cerevisiae deletion strains, locus YOR083W, strain WHI5, active compounds read low 0.971 | S. cerevisiae deletion strains, locus YOR106W, strain vam3, active compounds read low 0.955 | S. cerevisiae deletion strains, locus YOR136W, strain idh2, active compounds read low 0.988 | S. cerevisiae deletion strains, locus YOR144C, strain elg1, active compounds read low 0.992 | S. cerevisiae deletion strains, locus YOR184W, strain ser1, active compounds read low 0.914 | S. cerevisiae deletion strains, locus YOR265W, strain rbl2, active compounds read low 0.997 | S. cerevisiae deletion strains, locus YOR290C, strain snf2, active compounds read low 0.945 | S. cerevisiae deletion strains, locus YOR316C, strain cot1, active compounds read low 0.979 | S. cerevisiae deletion strains, locus YPL051W, strain arl3, active compounds read low 0.965 | S. cerevisiae deletion strains, locus YPL078C, strain atp4, active compounds read low 0.969 | S. cerevisiae deletion strains, locus YPL106C, strain sse1, active compounds read low 0.958 | S. cerevisiae deletion strains, locus YPL240C, strain hsp82, active compounds read low 0.994 | S. cerevisiae deletion strains, locus YPR119W, strain clb2, active compounds read low 0.988 | S. cerevisiae deletion strains, locus YPR141C, strain kar3, active compounds read low 0.973 | S. cerevisiae deletion strains, locus YPR163C, strain tif3, active compounds read low 0.985 | S. cerevisiae deletion strains, locus YPR167C, strain met16, active compounds read low 0.993 | S. cerevisiae deletion strains, strain wtn01, active compounds read low 1.01 | S. cerevisiae strains, strain wild type, active compounds read low 0.984
